# Source: PubChem BioAssay (NCATS)
# Inconclusive results are not listed. A call without a number means that no potency is given here. The source made the active and inactive calls. Calls come from the whole dose curve; as a rule, active = well fitted inhibition curve with a large enough effect; inconclusive = small, poorly fitted or top-dose-only effect; inactive = flat fitted curve, though single readings scatter.
# Target: Calcium and integrin-binding protein 1 (Homo sapiens) (UniProt Q99828)
# Sequence (Q99828 whole entry, looked up): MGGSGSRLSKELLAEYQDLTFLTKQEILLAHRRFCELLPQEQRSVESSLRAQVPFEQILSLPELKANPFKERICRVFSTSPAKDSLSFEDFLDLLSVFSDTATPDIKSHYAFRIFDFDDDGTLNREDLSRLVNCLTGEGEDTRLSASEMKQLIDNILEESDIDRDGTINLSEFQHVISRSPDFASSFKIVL
# Experiment: Primary qHTS for Identification of Calcium Integrin Binding Protein 1 (CIB1) Competitor (AID 1508620);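 note: GST tagged CIB1 binding a fluorescein labelled alphaIIb integrin peptide tracer; top concentration of the series differs between compounds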
# Conditions: CIB1-GST / FITC-alphaIIb peptide fluorescence polarization; series mostly up to 114 µM
# Method in brief: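 Fluorescence polarization competition: CIB1-GST (1 uM final) preincubated with compound 15 min at room temperature, then FITC-labeled alphaIIb peptide (100 nM final) added for another 15 min. Polarization read at Ex 480/Em 540.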
row,Structure (SMILES),Potency
1,COc1ccccc1-c1csc2ncnc(Sc3nnnn3C)c12,inactive
2,CCOC(=O)c1cccc(NC(=O)Nc2nnc(-c3ccncc3)s2)c1,inactive
3,Cc1cnc(-c2ccccc2C(C)C)nc1NCc1ccc(C#N)cc1,inactive
4,O=C(O)c1ccc(S(=O)(=O)N[C@H](Cc2ccc(C(F)(F)F)cc2)C(=O)O)cc1,inactive
5,Clc1cccc(-c2ccc3ncnc(NCc4cccnc4)c3c2)c1,inactive
6,Cc1cc(NC(=O)Nc2nnc(-c3cccnc3)s2)ccc1Cl,inactive
7,CC(=O)NCc1cc(Cl)c2cccnc2c1O,inactive
8,CCC(=O)NC(C)c1cc(Cl)c2ccccc2c1O (stereo not given),inactive
9,CCOc1ccc(CCNC(=O)c2csc(Br)n2)cc1OCC,inactive
10,CC(C)(C)C(=O)N1CCN(c2cccc(Nc3nn4c(=O)c5ccccc5nc4s3)c2)CC1,inactive
11,COc1ccc(N2Cc3cccc(C(=O)O)c3C2=O)cc1OC,inactive
12,c1cncc(CNc2ncnc3ccc(-c4ccc5c(c4)OCCO5)cc23)c1,inactive
13,CC(C)c1ccccc1-c1ncc(F)c(NCc2ccc(-c3ccn[nH]3)cc2)n1,inactive
14,Nc1nnc(-c2ccc3ccccc3c2)o1,inactive
15,COc1ccccc1-c1ncc(C)c(NCc2ccc(-c3cccnc3)cc2)n1,inactive
16,CN(c1ccccc1)c1ccc(CNc2nn3c(=O)c4ccccc4nc3s2)cc1,inactive
17,Cc1cc(NS(=O)(=O)c2ccc(C(=O)NCc3ccc(Cl)c(Cl)c3)cc2)no1,inactive
18,O=C(COC(=O)CNC(=O)c1ccccc1Cl)Nc1cc(C(F)(F)F)ccc1Cl,inactive
19,CCC(C)N(C)C(=O)Cn1nc(-c2ccc(C)cc2)ccc1=O (stereo not given),inactive
20,O=C(OCC#CCSc1nnc(-c2ccco2)o1)c1ccc(F)cc1,inactive

row,Structure (SMILES),Potency
1,O=C1CCCC2=C1C(c1[nH]ncc1Cl)NC(=NCc1ccoc1)N2 (stereo not given),inactive
2,O=C(Nc1ccc(-c2nc3ccccc3[nH]2)cc1)c1ccc(Oc2ccccc2)cc1,inactive
3,CN(CC(=O)Nc1ccc(N2CCOCC2)cc1)Cc1cccc2ccccc12,inactive
4,Cc1ccc2c(c1)/C(=C\c1cc(Cl)c(O)c(Cl)c1)C(=O)N2,inactive
5,COc1nccc(-c2nc(Nc3ccc(F)c(F)c3)c3ccccc3n2)c1Cl,inactive
6,O=C1CCc2cc(S(=O)(=O)Nc3cccc(-c4ccccc4)c3)ccc2N1,inactive
7,O=C1c2ccccc2C(=O)N1c1ccncc1,inactive
8,O=S(=O)(c1ccc2c(c1)OCCO2)C1CCN(S(=O)(=O)c2c(F)cccc2F)CC1,inactive
9,CC(Nc1ncnc2ccc(-c3ccc4c(c3)OCO4)cc12)c1ccco1 (stereo not given),inactive
10,O=C(Nc1ccccc1)c1cccs1,inactive
11,COc1cc(O)c(C(CC(=O)N2CCCC(C(=O)c3ccccc3)C2)c2ccc3c(c2)OCO3)c(OC)c1 (stereo not given),inactive
12,Cc1cnc(-c2ccccc2C(F)F)nc1NCc1ccc(-n2ccnn2)cc1,inactive
13,C/C(=C\c1cccc(C(F)(F)F)c1)C1Nc2cccc3cccc(c23)N1,inactive
14,NC(=O)C1CCN(c2nc(-c3cccnc3)cs2)CC1,inactive
15,Cc1occc1-c1ccc2ncnc(NCCc3cnc[nH]3)c2c1,inactive
16,Cc1ccc(OCCn2c(CCNC(=O)c3cccnc3)nc3ccccc32)cc1,inactive
17,Nc1ncc(S(=O)(=O)N2CCOCC2)s1,inactive
18,O=C1CCCC2=C1C(c1[nH]ncc1Cl)N=C(c1nc3ccccc3o1)N2 (stereo not given),inactive
19,Cc1ccc(OCCn2c(CCNC(=O)c3ccco3)nc3ccccc32)cc1,inactive
20,COC(=O)c1ccc(O)c2ncc(-c3ccc(C(=O)N4CCN(C)CC4)cc3)cc12,inactive
